Results on one molecule are retold here after the supplement of paper PMC11732987, “Enantioselective OTUD7B fragment discovery through chemoproteomics screening and high-throughput optimisation” (Communications Chemistry, 2025).

A number with no mark means an inactive call.

Common to all, as to assay: log2 ratio of Biotin-Ahx-Ub-VS probe labelling (fragment/DMSO); higher = less target engagement (more negative = stronger competition), active = hit call of the paper (q ≤ 0.05, log2 ratio ≤ -1)
Holding throughout (conditions): compound concentration: 200 uM; treatment time: 3 h

The target of experiment [1] is T1, OTUD6B (UniProt Q8N6M0).
T1 sequence (whole entry): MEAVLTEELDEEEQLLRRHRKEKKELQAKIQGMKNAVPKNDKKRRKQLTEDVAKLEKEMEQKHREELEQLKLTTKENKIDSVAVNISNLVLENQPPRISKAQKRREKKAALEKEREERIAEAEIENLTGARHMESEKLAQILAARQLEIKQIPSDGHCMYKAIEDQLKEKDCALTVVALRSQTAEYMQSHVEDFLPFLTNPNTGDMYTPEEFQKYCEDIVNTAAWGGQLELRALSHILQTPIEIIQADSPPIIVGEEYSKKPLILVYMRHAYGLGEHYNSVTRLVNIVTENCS
Put shortly:
(§1)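 Using Biotin-Ahx-Ub-VS at 0.5 µM final for 1 h, DUBs were labelled in HEK293T lysate (495 µg per sample) that had first been treated in triplicate with fragment at 200 µM or vehicle for 3 h. NeutrAvidin enrichment, LysC and trypsin digestion and diaPASEF LC-MS/MS followed. Spectronaut label-free quantities were global-median-normalised. Values are average log2 fragment/vehicle ratios by unpaired t-test, using proteins with ≥2 unique peptides.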

The target in experiment [2] is T2, OTUD7B (UniProt Q6GQQ9).
T2 sequence (whole entry): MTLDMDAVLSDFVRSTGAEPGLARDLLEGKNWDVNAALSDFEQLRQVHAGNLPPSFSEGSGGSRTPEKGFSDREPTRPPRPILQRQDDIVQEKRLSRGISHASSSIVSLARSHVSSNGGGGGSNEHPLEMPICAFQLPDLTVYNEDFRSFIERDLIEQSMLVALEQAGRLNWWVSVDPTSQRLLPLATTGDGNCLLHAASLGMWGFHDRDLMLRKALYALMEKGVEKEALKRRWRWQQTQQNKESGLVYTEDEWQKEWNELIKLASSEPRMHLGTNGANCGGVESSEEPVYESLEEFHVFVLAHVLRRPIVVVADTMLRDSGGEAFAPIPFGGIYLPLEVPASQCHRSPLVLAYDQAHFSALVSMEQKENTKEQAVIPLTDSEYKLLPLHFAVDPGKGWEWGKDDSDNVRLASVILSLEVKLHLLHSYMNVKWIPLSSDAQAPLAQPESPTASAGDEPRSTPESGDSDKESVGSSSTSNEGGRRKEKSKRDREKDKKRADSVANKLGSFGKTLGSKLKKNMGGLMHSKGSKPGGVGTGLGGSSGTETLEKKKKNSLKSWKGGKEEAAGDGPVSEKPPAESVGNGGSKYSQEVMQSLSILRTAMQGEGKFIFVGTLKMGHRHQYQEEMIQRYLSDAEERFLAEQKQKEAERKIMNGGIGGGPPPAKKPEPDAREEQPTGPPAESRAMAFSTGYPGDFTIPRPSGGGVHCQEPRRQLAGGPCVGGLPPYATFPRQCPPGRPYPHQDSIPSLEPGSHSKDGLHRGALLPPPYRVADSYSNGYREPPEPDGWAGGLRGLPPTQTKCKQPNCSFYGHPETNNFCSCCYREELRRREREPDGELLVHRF
The method, boiled down:
as §1

For experiment [3], the target named is PRPF8 (UniProt Q6P2Q9). The method, boiled down:
as §1

For experiment [4], the target named is T3, PSMD7 (UniProt P51665).
T3 sequence (whole entry): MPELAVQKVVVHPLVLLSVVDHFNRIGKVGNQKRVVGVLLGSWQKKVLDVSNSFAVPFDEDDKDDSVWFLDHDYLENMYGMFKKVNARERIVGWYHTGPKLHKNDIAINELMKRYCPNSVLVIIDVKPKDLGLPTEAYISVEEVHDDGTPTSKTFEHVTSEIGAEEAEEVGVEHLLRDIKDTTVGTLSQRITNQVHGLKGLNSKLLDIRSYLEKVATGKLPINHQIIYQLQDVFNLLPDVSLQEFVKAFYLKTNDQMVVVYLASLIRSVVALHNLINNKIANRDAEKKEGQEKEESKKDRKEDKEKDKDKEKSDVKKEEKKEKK
Put shortly:
as §1

Experiment [5] has as its target UCHL1 (UniProt P09936). The method, boiled down:
as §1

Experiment [6] addresses T4, UCHL3 (UniProt P15374).
T4 sequence (whole entry): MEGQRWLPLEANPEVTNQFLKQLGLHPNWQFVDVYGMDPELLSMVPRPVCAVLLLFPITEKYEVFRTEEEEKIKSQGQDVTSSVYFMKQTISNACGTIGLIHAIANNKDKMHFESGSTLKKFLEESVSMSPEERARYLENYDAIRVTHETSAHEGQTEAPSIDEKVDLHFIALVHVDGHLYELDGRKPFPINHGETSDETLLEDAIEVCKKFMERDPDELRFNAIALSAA
The method, boiled down:
as §1

Experiment [7] has as its target T5, UCHL5 (UniProt Q9Y5K5).
T5 sequence (whole entry): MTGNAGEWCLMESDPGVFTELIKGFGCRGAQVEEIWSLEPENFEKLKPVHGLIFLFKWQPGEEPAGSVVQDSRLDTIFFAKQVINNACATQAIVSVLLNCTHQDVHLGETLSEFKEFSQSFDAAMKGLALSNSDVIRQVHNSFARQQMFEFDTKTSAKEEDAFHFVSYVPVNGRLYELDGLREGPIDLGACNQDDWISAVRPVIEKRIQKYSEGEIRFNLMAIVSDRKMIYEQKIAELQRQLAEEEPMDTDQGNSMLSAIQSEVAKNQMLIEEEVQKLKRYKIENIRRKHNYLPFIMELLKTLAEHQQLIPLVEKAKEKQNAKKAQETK
The method, boiled down: as §1

Experiment [8] has as its target USP10 (UniProt Q14694). Put shortly:
as §1

In experiment [9] the target is T6, USP15 (UniProt Q9Y4E8).
T6 sequence (whole entry): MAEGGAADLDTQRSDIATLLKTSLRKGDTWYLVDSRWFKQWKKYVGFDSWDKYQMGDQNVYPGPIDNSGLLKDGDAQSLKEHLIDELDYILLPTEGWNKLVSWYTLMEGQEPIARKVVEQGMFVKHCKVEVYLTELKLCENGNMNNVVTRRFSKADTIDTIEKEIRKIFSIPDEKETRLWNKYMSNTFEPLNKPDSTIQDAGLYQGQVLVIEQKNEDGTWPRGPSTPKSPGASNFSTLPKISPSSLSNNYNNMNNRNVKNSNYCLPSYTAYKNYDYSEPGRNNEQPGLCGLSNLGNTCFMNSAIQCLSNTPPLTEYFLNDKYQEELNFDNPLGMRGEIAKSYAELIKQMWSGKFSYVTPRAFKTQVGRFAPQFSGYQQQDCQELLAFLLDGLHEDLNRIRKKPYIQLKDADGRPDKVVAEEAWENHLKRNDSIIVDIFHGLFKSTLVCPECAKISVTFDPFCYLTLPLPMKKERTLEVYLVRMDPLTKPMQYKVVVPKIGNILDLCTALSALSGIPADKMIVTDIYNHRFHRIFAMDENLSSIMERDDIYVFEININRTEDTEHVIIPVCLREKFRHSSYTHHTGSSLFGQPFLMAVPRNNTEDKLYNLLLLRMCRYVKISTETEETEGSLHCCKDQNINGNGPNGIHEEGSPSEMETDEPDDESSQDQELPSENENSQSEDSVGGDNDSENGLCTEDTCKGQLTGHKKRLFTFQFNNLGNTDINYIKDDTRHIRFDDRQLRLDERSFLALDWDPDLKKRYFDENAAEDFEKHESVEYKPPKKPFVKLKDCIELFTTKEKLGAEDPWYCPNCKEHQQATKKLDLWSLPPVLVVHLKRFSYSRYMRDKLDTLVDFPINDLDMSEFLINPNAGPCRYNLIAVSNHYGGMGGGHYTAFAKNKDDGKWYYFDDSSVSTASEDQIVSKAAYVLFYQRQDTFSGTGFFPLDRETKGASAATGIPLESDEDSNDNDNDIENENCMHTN
Put shortly: as §1

The target in experiment [10] is USP16 (UniProt Q9Y5T5). Put shortly: as §1
USP16, sequence (Q9Y5T5 whole entry, looked up): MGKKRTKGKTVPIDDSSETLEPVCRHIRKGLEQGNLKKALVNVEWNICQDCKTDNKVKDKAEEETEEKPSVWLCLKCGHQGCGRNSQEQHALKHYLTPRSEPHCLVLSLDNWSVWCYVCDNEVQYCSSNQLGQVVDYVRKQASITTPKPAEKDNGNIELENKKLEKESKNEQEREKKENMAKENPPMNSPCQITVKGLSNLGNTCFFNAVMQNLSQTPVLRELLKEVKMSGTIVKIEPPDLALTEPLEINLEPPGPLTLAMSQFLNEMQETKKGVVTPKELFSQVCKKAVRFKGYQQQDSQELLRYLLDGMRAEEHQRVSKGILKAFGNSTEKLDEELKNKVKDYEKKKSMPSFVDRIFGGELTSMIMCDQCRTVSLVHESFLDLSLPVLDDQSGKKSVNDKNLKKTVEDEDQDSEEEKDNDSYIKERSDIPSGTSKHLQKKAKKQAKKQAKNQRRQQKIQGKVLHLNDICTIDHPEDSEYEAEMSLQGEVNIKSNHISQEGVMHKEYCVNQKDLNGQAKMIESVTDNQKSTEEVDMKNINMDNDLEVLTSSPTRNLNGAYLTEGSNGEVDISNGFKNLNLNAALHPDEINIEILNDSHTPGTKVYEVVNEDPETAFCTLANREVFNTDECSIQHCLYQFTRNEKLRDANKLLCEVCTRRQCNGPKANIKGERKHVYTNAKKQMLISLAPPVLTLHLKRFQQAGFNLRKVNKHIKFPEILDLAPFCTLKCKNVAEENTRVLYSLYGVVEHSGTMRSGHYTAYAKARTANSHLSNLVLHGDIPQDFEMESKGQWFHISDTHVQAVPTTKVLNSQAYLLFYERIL

USP10, sequence (Q14694 whole entry): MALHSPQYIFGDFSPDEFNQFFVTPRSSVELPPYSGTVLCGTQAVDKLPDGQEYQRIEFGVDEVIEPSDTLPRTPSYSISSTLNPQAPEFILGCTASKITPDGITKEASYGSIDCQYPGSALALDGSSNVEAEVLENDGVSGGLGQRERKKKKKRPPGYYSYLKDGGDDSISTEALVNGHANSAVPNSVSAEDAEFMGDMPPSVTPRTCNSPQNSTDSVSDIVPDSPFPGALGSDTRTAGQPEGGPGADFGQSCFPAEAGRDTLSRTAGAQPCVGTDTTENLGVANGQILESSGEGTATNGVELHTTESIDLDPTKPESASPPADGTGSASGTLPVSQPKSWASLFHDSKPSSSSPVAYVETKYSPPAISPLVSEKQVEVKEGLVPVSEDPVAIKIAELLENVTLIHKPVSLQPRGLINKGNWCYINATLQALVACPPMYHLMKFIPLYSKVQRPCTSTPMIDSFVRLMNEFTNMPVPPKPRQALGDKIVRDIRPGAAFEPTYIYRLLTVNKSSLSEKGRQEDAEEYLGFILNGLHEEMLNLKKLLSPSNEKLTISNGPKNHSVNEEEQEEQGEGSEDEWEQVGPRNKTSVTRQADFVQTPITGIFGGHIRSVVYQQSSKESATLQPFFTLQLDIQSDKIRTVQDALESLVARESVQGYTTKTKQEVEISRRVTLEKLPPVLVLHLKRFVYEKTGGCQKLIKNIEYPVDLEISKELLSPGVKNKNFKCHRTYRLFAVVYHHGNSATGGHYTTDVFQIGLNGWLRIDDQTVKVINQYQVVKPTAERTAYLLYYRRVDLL
UCHL1, sequence (P09936 whole entry, looked up): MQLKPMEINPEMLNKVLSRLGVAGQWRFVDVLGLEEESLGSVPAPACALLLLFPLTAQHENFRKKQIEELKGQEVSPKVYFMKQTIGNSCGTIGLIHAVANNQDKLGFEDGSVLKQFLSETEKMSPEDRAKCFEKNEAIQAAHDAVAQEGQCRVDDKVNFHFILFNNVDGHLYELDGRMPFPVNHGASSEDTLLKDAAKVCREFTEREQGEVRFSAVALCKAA

For `Cc1c(C#N)c(NC(=O)CCl)n(Cc2ccco2)c1C`, the “log2 ratio of Biotin-Ahx-Ub-VS probe labelling” value was -0.163 in experiment [1]; -1.87 (active) in experiment [2]; 0.194 in experiment [3]; 0.0239 in experiment [4]; -1.43 (active) in experiment [5]; 0.496 in [6]. Further, the “log2 ratio of Biotin-Ahx-Ub-VS probe labelling” value in experiment [7] is -0.133; in experiment [8], -0.259; in experiment [9], -0.505; in experiment [10], -0.818.
